Activity calls are given as the source filed them.
How the values were obtained:
[1] = target: Albumin (Bos taurus) (UniProt P02769); assay: compounds binding labelled BSA control protein – biochemical, small-molecule microarray, Alexa647 label, 635/667 nm fluorescence, artefact control for SMM control protein annotation, profiling panel (AID 1118); conditions: BSA-A647 binding, fluorescence 635 nm, higher = more signal;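 note: score merges 667 nm emission intensity and signal-to-noise per printed compound spot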
[2] = probe aXIP binding to arrayed compounds – biochemical, NeuroSMM set, 635/667 nm fluorescence, primary screen (AID 1119); conditions: small-molecule microarray, higher = more signal, called active from +8 up or from −8 down;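 note: probe is the protein aXip251-270 applied at 1 µg/mL to compound-printed slides; binding of probe to printed compounds measured as 667 nm fluorescence plus signal to noise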
[3] = probe aNOTCH3 binding on compound microarray – biochemical, small-molecule microarray, 635/667 nm fluorescence, primary screen (AID 1120); conditions: higher = more signal;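 note: probe is a biotin-tagged antibody raised against NOTCH3 rather than NOTCH3 protein; score merges spot fluorescence near 667 nm with spot signal to noise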
[4] = probe aNOTCH2 binding on compound microarray – biochemical, small-molecule microarray, 635/667 nm fluorescence, primary screen (AID 1121); conditions: higher = more signal;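 note: score merges feature fluorescence read at 667 nm with its signal to noise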
[5] = target: Carbonic anhydrase 2 (Homo sapiens) (UniProt P00918); assay: compounds binding carbonic anhydrase 2 – biochemical, small-molecule microarray, Alexa647-labelled CAII, profiling panel (AID 1122); conditions: CAII-A647 binding fluorescence, higher = more signal
[6] = COS7 lysate on small-molecule microarray, probe aHis, 635 nm (AID 1123); conditions: COS7 cell lysate, fluorescence, higher = more signal;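 note: z-score combines 667nm fluorescence intensity with signal-to-noise per printed compound spot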
[7] = probe aLAP1 signal on lysate-treated microarray – cell lysate, small-molecule microarray, COS7 lysate, primary screen (AID 1124); conditions: probe aLAP1, fluorescence, higher = more signal;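 note: lysate comes from COS7 cells expressing LAP1 and is applied at 0.3 µg/mL; score merges spot fluorescence near 667 nm with signal-to-noise over triplicate slides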
[8] = tested on: Sam68 (KHDRBS1); assay: compounds binding KHDRBS1 protein – biochemical, small-molecule microarray, 635 nm fluorescence, primary screen (AID 1125); conditions: higher = more signal;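 note: score merges 667 nm channel intensity with signal to noise over triplicate slides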
[9] = tested on: Chordin-like protein 2 (CHRDL2); assay: compounds binding chordin-like 2 – biochemical, small-molecule microarray, 635 nm fluorescence, primary screen (AID 1126); conditions: fluorescence 635 nm, higher = more signal;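 note: printed compound slides probed with Chrdl2 protein at 4 µg/mL for 1 h at 4 C; score merges 667 nm emission intensity with signal to noise over three replicate slides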
[10] = target: Concanavalin-A (Canavalia ensiformis) (UniProt P02866); assay: compounds binding concanavalin A lectin – biochemical, small-molecule microarray, Alexa647 label, 635 nm, artefact control for SMM control protein annotation, primary screen (AID 1127); conditions: ConA-A647 binding fluorescence, higher = more signal;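 note: z combines 667 nm emission intensity with signal-to-noise across three replicate slides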
[11] = compounds binding Alexa647 anti-His antibody – biochemical, small-molecule microarray, 635 nm fluorescence, artefact control for SMM control protein annotation, primary screen (AID 1128); conditions: higher = more signal;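 note: score merges feature fluorescence with signal-to-noise for each printed compound spot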
[12] = tested on: Human papillomavirus type 1a E7 protein (residues 1-88); assay: HPV1a E7 small-molecule binders, primary screen, biochemical, small-molecule microarray, residues 1-88, 635 nm (AID 1129); conditions: small-molecule microarray binding, fluorescence 635 nm; higher = more signal
[13] = target: Focal adhesion kinase 1 (Homo sapiens) (UniProt Q05397); assay: PTK2 protein binding on printed compound slides – biochemical, small-molecule microarray, 635/667 nm fluorescence, BSA, DTT, primary screen (AID 1130); conditions: 635 nm fluorescence, higher = more signal;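 note: composite of spot emission at 667 nm and signal to noise over triplicate slides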
[14] = tested on: Fibrinogen (Alexa647-labelled); assay: Alexa647-fibrinogen binding to printed small molecules – biochemical, small-molecule microarray, 635/667 nm fluorescence, artefact control for SMM control-protein annotation, profiling panel (AID 1131); conditions: fibrinogen-A647 binding fluorescence, higher = more signal;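 note: z-score merges 667 nm fluorescence with per-spot signal-to-noise over triplicate slides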
[15] = target: Follistatin (Homo sapiens) (UniProt P19883); assay: FST protein binding to printed compounds – biochemical, small-molecule microarray, 635/667 nm fluorescence, primary screen (AID 1132); conditions: 635 nm fluorescence, higher = more signal
[16] = target: Fibroblast growth factor 2 (Homo sapiens) (UniProt P09038); assay: basic fibroblast growth factor binding to printed compounds – biochemical, small-molecule microarray, 635/667 nm fluorescence, primary screen (AID 1133); conditions: FGF2, fluorescence 635/667, higher = more signal
[17] = JC-1 mitochondrial potential readout, lung cancer cells – cell-based, A549, JC-1 fluorescence, basal, 24 h, 100 nL, profiling panel (AID 1138); conditions: higher = more signal;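 note: A549 lung adenocarcinoma cells under basal conditions with no added stimulus; test concentration not given here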
[18] = tested on: Lefty1; assay: Lefty1 protein binding to printed compounds – biochemical, small-molecule microarray, 635/667 nm fluorescence, primary screen (AID 1139); conditions: fluorescence 635/667, higher = more signal
[19] = tested on: wheat germ agglutinin (Triticum aestivum), Alexa647-labelled; assay: Alexa647-WGA lectin binding to printed small molecules – biochemical, small-molecule microarray, 635/667 nm fluorescence, artefact control for SMM control-protein annotation, profiling panel (AID 1140); conditions: WGA-A647 binding, 635 nm fluorescence, higher = more signal;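 note: score merges 667 nm feature emission with signal to noise over triplicate slides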
[20] = target: Luciferin 4-monooxygenase (Photinus pyralis) (UniProt P08659); assay: inhibition of purified Photinus pyralis luciferase – biochemical, luminescence, purified enzyme, 2006 set, primary screen (AID 1141); conditions: purified firefly luciferase, SteadyGlo luminescence, 30 min; higher = more signal, called active from +8 up or from −8 down;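 note: cell-free assay with purified firefly luciferase at 100 ng per well in PBS; test concentration not given here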
Chain of Luciferin 4-monooxygenase (Photinus pyralis) (P08659 whole entry, looked up): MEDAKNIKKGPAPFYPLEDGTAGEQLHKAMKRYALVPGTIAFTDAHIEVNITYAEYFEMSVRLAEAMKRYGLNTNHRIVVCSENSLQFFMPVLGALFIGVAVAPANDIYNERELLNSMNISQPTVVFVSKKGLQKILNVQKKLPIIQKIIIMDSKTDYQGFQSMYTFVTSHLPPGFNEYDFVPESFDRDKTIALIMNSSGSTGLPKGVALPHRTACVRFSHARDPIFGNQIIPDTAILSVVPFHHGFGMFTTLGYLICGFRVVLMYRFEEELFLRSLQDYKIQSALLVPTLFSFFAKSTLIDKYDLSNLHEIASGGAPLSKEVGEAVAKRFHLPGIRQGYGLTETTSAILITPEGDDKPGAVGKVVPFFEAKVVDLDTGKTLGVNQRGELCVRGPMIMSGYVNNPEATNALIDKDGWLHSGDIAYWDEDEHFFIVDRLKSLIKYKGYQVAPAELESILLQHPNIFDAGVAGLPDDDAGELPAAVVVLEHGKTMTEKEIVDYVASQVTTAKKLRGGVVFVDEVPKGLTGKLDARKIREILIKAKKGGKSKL

Chain of Concanavalin-A (Canavalia ensiformis) (P02866 whole entry, looked up): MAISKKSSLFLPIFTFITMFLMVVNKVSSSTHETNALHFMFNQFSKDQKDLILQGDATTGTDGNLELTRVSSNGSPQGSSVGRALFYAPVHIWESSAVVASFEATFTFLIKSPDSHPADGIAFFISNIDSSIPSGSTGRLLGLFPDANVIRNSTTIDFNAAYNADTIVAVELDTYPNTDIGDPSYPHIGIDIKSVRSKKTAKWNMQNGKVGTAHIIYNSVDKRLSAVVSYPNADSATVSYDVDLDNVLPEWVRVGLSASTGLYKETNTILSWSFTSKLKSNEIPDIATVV
Chain of Focal adhesion kinase 1 (Homo sapiens) (Q05397 whole entry, looked up): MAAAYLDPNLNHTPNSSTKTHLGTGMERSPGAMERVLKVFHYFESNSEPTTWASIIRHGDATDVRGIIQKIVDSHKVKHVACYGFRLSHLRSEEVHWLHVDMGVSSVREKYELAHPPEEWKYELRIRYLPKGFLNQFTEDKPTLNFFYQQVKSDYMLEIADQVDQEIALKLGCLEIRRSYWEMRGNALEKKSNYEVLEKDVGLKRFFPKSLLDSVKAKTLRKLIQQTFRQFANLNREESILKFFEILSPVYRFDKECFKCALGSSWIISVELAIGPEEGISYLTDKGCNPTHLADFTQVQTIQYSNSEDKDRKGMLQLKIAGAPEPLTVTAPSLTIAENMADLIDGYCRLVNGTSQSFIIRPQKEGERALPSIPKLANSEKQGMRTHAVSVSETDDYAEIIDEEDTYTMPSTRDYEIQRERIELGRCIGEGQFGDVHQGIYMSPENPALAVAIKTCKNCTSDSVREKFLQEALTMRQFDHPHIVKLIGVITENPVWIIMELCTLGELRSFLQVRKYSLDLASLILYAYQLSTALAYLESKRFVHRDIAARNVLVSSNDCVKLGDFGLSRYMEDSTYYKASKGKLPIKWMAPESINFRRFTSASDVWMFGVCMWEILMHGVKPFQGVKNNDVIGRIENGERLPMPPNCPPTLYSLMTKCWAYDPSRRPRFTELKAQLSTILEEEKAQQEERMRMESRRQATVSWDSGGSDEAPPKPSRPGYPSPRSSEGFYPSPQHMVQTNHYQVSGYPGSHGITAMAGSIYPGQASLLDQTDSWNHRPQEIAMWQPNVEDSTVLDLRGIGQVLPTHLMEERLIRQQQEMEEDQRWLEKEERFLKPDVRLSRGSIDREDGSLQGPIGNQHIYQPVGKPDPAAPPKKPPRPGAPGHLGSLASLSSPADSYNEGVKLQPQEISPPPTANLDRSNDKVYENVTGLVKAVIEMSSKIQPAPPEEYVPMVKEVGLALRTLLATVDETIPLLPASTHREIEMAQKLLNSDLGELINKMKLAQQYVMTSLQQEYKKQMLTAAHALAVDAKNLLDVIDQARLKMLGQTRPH
Chain of Albumin (Bos taurus) (P02769 whole entry, looked up): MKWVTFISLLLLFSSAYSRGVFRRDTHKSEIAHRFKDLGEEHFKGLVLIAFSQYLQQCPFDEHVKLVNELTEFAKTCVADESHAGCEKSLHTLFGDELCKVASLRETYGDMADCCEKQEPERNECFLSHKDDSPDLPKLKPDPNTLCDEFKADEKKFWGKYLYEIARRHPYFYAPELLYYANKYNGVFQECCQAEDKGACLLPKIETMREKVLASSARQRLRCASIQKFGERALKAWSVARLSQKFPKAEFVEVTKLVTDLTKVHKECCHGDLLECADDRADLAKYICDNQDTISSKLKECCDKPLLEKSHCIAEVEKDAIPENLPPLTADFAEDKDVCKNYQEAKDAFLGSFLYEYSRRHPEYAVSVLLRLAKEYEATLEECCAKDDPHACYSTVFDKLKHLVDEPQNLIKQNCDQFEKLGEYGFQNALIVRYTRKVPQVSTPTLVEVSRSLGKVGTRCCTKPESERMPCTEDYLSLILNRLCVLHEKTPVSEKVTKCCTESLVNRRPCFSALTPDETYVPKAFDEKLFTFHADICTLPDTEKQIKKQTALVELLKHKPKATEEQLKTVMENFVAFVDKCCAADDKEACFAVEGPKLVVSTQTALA
Chain of Follistatin (Homo sapiens) (P19883 whole entry, looked up): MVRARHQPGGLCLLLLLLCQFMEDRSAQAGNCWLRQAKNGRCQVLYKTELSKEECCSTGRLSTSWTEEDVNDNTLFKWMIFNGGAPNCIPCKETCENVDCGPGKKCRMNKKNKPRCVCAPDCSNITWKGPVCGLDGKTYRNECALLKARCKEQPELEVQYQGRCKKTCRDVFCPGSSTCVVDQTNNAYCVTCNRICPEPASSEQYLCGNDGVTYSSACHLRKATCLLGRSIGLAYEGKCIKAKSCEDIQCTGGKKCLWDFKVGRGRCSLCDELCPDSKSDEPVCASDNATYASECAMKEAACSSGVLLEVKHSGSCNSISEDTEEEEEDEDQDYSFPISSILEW
Chain of Fibroblast growth factor 2 (Homo sapiens) (P09038 whole entry, looked up): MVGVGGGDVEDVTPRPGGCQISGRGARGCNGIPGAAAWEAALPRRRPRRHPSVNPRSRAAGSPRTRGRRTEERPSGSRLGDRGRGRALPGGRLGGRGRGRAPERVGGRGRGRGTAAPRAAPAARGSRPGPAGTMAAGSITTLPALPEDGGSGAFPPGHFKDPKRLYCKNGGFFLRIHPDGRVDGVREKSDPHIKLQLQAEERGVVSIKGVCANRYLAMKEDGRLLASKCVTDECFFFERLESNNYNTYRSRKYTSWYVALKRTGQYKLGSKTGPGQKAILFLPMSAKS

| SMILES | composite z-score [1] | composite Z-score [2] | composite z-score [3] | composite z-score [4] | composite z-score [5] | composite z-score [6] | composite z-score [7] | composite z-score [8] | composite z-score [9] | composite z-score [10] | composite z-score [11] | composite z-score [12] | composite z-score [13] | composite z-score [14] | composite z-score [15] | composite z-score [16] | z-score [17] | composite z-score [18] | composite z-score [19] | z-score [20] |
| --- | --- | --- | --- | --- | --- | --- | --- | --- | --- | --- | --- | --- | --- | --- | --- | --- | --- | --- | --- | --- |
| CC(C)=C1C(=O)C(c2ccccc2)=C2CN3C(=O)N(CCc4ccccc4)C(=O)[C@]3(Cc3ccc(C(F)(F)F)cc3)[C@H]21 | 0.682 | -0.355 (inactive) | 0.34 | 0.134 | 0.368 | 1.95 | 0.224 | -0.439 | -2.09 | -0.47 | -0.0822 | 0.566 | 1.01 | -0.0056 | 0.0359 | -1.29 | 1.57 | -1.16 | 0.8 | 0.359 (inactive) |
| NC(=O)[C@@]1(Cc2ccccc2)COC(c2ccc(OCCCO)cc2)=N1 | 0.456 | 0.08 (inactive) | -0.0647 | 0.513 | 0.815 | 2.91 | -0.238 | -0.442 | -0.165 | -0.978 | 1.19 | -0.974 | 0.0264 | -0.979 | -0.0248 | 0.387 | -0.244 | 0.0016 | 0.523 | -4.28 (inactive) |
| COc1cc2c(cc1O)C(C1CC1)N(C)CC2 (stereo not given) | 0.789 | -0.519 (inactive) | -0.257 | -0.19 | 0.902 | -0.374 | -0.308 | -0.758 | -0.778 | -1.91 | -1.19 | -2.06 | -0.532 | -1.18 | -1.09 | -0.716 | 1.32 | -1.59 | -0.413 | -0.872 (inactive) |
| C=CC[C@@H](OC(=O)Nc1ccc(OC)cc1)c1ccc(O)c(F)c1 | 0.66 | 0.683 (inactive) | -0.266 | -0.153 | 0.493 | 1.93 | 0.738 | -0.56 | -0.861 | -0.9 | 0.0579 | -0.0596 | 0.676 | -0.699 | 0.0619 | -0.448 | -1.71 | -0.201 | -0.733 | -4.17 (inactive) |
| CC(C)N1C(=O)C[C@@](C(=O)O)(c2ccc([N+](=O)[O-])cc2)[C@H]1c1ccc(CO)cc1 | -0.795 | 0.589 (inactive) | -0.0947 | -0.0586 | 0.754 | 1.52 | 0.0273 | 0.69 | -1.25 | 0.279 | 0.0886 | -0.619 | -0.0404 | -1.14 | -0.82 | -0.798 | 0.993 | -1.12 | -0.76 | -1.03 (inactive) |

— PubChem BioAssay
